“And” between values parts separate entries of the source, which are not always exact repeats. Equal entries are not always repeated. Some structures have more than one record in an assay (separate samples or runs), and their calls can disagree. The source made the active and inactive calls. No stated cut-off is given here; in the data, active means fold change permeability below about 0.7 or above about 1.3; inactive means in between.
Assay: compounds altering in vitro BBB leakiness – cell-based, FITC-avidin fluorescence, HTS, primary screen (AID 1963498); further: test concentration not given here
Settings: brain endothelial barrier, actives lie on both sides

Fold change permeability, inactive:
c1cnc2c(c1)ccc1cccnc12 1.2
O=C(O)C1CCNCC1 1.2
NC(N)=NCc1cccc(I)c1 0.9
O=C(O)CP(=O)(O)O 1
CCCCCCCCCCCCCCCCCCc1ccc(C(=O)/C=C/C(=O)O)cc1 1.2
CSc1ccc2c(c1)C(N1CCN(C)CC1)Cc1ccccc1S2 (stereo not given) 0.9
Nc1ncnc2c1nc(Br)n2C1OC2COP(=O)(O)O[C@@H]2C1O (stereo not given in full) 1
CC(=O)N[C@H](C(=O)O)C(C)(C)SN=O 0.9
c1ccc(-c2cnn3cc(-c4ccc(OCCN5CCOCC5)cc4)cnc23)cc1 1.2

Fold change permeability, active:
CC1=C(/C=C/C(C)=C/C=C/C(C)=C/C(=O)O)C(C)(C)CCC1 1.3
O=C(CCCN1CCC(O)(c2cccc(C(F)(F)F)c2)CC1)c1ccc(F)cc1 1.6
CC1=C(/C=C/C(C)=C/C=C/C(C)=C\C(=O)O)C(C)(C)CCC1 1.4
O=C(c1cc(O)c(O)c([N+](=O)[O-])c1)c1ccccc1F 1.7
CNCCC(Oc1ccccc1C)c1ccccc1 (stereo not given) 0.7
CC#CCOC(=O)c1c(C)nc2sc3c(c2c1N)CCC(O)C3 (stereo not given) 1.9
CCN(c1nc(N)c(C(=O)N=C(N)N)nc1Cl)C(C)C 1.4
O=C(O)CNC(=O)C(CS)Cc1ccccc1 (stereo not given) 0.6
COc1ccc(CCn2nnnc2C2(c3ccc(C)cc3)CC2)cc1 1.6
N=C1CCCN1Cc1[nH]c(=O)[nH]c(=O)c1Cl 1.6

Fold change permeability, […] (inactive) and 1.8 (active):
CC(C)NC[C@H](O)c1ccc(O)c(O)c1

Reference: PubChem BioAssay
